Measured values reported in PubChem BioAssay (NCATS).
Results filed as inconclusive are left out. Active and inactive are the calls of the source. Calls come from the whole dose curve; as a rule, active = well fitted inhibition curve with a large enough effect; inconclusive = small, poorly fitted or top-dose-only effect; inactive = flat fitted curve, though single readings scatter.

Assays:
CRL-7250 = normal cell line; test: Cytotoxic Profiling of Annotated Libraries Using Quantitative High-Throughput Screening (AID 1296008); conditions: Five cell lines viability, CellTiter-Glo ATP luminescence, 48-72 h; max response: stronger effect = lower value; for max response: % is set by controls: 0 for no effect and ±100 for the full control effect
How it was run: (§1)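 Cells exposed to compounds for 48 or 72 hr at 37 degrees Celsius. Viability read as ATP-coupled luminescence with CellTiter-Glo after 10 min at room temperature.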

HEK293 = test: as above; conditions: Five cell lines viability, CellTiter-Glo ATP luminescence, 48-72 h; max response: stronger effect = lower value
How it was run: as §1

HaCat = test: as above; conditions: Five cell lines viability, CellTiter-Glo ATP luminescence, 48-72 h; max response: stronger effect = lower value
How it was run: as §1

KB-3-1 = test: as above; conditions: Five cell lines viability, CellTiter-Glo ATP luminescence, 48-72 h; max response: stronger effect = lower value
How it was run: as §1

NIH3T3 = test: as above; conditions: Five cell lines viability, CellTiter-Glo ATP luminescence, 48-72 h; max response: stronger effect = lower value
How it was run: as §1

HEK293T = test: qHTS assay to identify novel small-molecules to repurpose for Merkel cell carcinoma treatment (AID 1296009); conditions: MCC and control cell lines, CellTiter-Glo viability, 72 h; series mostly up to 44.8 µM
How it was run: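 Cells were treated for 72 hr at 37 degree celsius with compounds in 8- or 11-point dose response. Viability was read by CellTiter-Glo luminescence, normalized to no-cell (cytotoxicity) and DMSO controls.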
Note: nearly all actives have a fitted effect of over 60% in size.

CCNC(=O)[C@H]1O[C@H](n2cnc3c(NCC(c4ccccc4)c4ccccc4)nc(C(=O)NCCNC(=O)NC4CCN(c5ccccn5)CC4)nc32)[C@H](O)[C@@H]1O
inactive: max response (CRL-7250) -2.5% | outcome (HEK293) | max response (HaCat) -11.9% | max response (KB-3-1) 2.94% | max response (NIH3T3) 1.64% | Potency (HEK293T)

CC(=O)c1c(O)cc2c(c1C)C(=O)CC(O)C2 (stereo not drawn)
inactive: max response (CRL-7250) 4.51% | outcome (HEK293) | max response (HaCat) 1.58% | max response (KB-3-1) 9.72% | max response (NIH3T3) 1.74% | Potency (HEK293T)

O=C(/C=C/c1ccc(O)c(O)c1)OCc1ccccc1O[C@@H]1O[C@H](CO)[C@@H](O)[C@H](O)[C@H]1O
inactive: max response (CRL-7250) -1.33% | outcome (HEK293) | max response (HaCat) 1.88% | max response (KB-3-1) 0.279% | max response (NIH3T3) -4.16% | Potency (HEK293T)

CN1C(=O)c2ccccc2-n2c(nc3ccccc3c2=O)[C@@]12O[C@H]2c1ccccc1
inactive: max response (CRL-7250) -8.37% | outcome (HEK293) | max response (HaCat) -0.431% | outcome (KB-3-1) | outcome (NIH3T3) | Potency (HEK293T)

C=C1CC[C@H]2[C@@](C)(CCC[C@@]2(C)C(=O)O)[C@@H]1CCC(C)CCO (stereo partly drawn)
inactive: max response (CRL-7250) -8.65% | outcome (HEK293) | max response (HaCat) 1.39% | max response (KB-3-1) 2.57% | max response (NIH3T3) 3.89% | Potency (HEK293T)

CNC(=O)[C@H]1O[C@@H](n2cnc3c(NCc4ccc(N)c(I)c4)ncnc32)[C@H](O)[C@@H]1O
inactive: max response (CRL-7250) -3.43% | outcome (HEK293) | max response (HaCat) -7.91% | outcome (KB-3-1) | max response (NIH3T3) -0.967% | outcome (HEK293T) inactive [at 9.27 µM]

CCC(NC(=O)CC(NC(=O)C(CO)NC(=O)C(CC)NC(=O)c1ccc[nH]1)c1ccccc1)C(=O)O (stereo not drawn)
inactive: max response (CRL-7250) -9.47% | outcome (HEK293) | max response (HaCat) -0.876% | outcome (KB-3-1) | outcome (NIH3T3) | Potency (HEK293T)

O=c1c2cccnc2n(-c2cccc([N+](=O)[O-])c2)c(=O)n1Cc1ccncc1
inactive: outcome (CRL-7250) | outcome (HEK293) | max response (HaCat) -29.4% | outcome (KB-3-1) | max response (NIH3T3) -3.44% | Potency (HEK293T)

COC(=O)[C@@H]1C2CC3c4[nH]c5ccccc5c4CCN3CC2CC[C@@H]1O (stereo partly drawn)
inactive: outcome (CRL-7250) | outcome (HEK293) | max response (HaCat) -0.215% | max response (KB-3-1) 6.91% | outcome (NIH3T3) | Potency (HEK293T)

COc1cc(/C=C/C(=O)O[C@H]2[C@H](OC(=O)/C=C/c3cc(OC)c(O)c(OC)c3)O[C@H](CO[C@@H]3O[C@H](CO)[C@@H](O)[C@H](O)[C@H]3O)[C@@H](O)[C@@H]2O)ccc1O
inactive: outcome (CRL-7250) | outcome (HEK293) | max response (HaCat) -26% | max response (KB-3-1) 7.55% | max response (NIH3T3) -14.9% | Potency (HEK293T)

CC1CCC2C(C)(C)C(O)CCC2(C)C12Cc1c(O)cc3c(c1O2)CN(C(CCC(N)=O)C(=O)O)C3=O (stereo not drawn)
inactive: max response (CRL-7250) 0.113% | outcome (HEK293) | max response (HaCat) 2.99% | max response (KB-3-1) 5.86% | max response (NIH3T3) -0.736% | Potency (HEK293T)

CC(=O)N[C@H]1[C@H](O[C@H]2CC[C@@]3(C)C(CC[C@]4(C)C3CC=C3C5CC(C)(C)CC[C@]5(C(=O)O)[C@H](O[C@@H]5O[C@H](CO)[C@@H](O)[C@H](O)[C@H]5O)C[C@]34C)C2(C)C)O[C@H](CO[C@@H]2OC[C@H](O)[C@H](O)[C@H]2O[C@@H]2OC[C@@H](O)[C@H](O)[C@H]2O)[C@@H](O)[C@@H]1O (stereo partly drawn)
inactive: outcome (CRL-7250) | outcome (HEK293) | max response (HaCat) -15.2% | max response (KB-3-1) 2.21% | max response (NIH3T3) -4.54% | outcome (HEK293T) inactive [at 9.27 µM]

CC(C)(O)C1CC=C(C(=O)OCC2OC(Oc3c(O)cc(C(=O)O)cc3O)C(O)C(O)C2O)CC1 (stereo not drawn)
inactive: max response (CRL-7250) -4.71% | outcome (HEK293) | max response (HaCat) -2.95% | outcome (KB-3-1) | outcome (NIH3T3) | Potency (HEK293T)

CC(=O)OCCC(C)CCC1C(C)(O)CCC2C(C)(C)CCCC21C (stereo not drawn)
inactive: max response (CRL-7250) -8.91% | outcome (HEK293) | max response (HaCat) -0.371% | outcome (KB-3-1) | max response (NIH3T3) -3.93% | Potency (HEK293T)

CC1(C)CCC(C)(C)c2cc([C@@H](O)C(=O)Nc3ccc(C(=O)O)cc3F)ccc21
inactive: max response (CRL-7250) -3.37% | outcome (HEK293) | max response (HaCat) -6.8% | outcome (KB-3-1) | outcome (NIH3T3) | Potency (HEK293T)

CN1C(=O)c2ccccc2-n2c(nc3ccccc3c2=O)/C1=C/c1ccccc1
inactive: outcome (CRL-7250) | outcome (HEK293) | max response (HaCat) -6.39% | outcome (KB-3-1) | max response (NIH3T3) 3.9% | Potency (HEK293T)

N[C@@H](CC(=O)N1CCn2c(nnc2C(F)(F)F)C1)Cc1[nH]nc2c(F)c(F)ccc12
inactive: max response (CRL-7250) -0.191% | outcome (HEK293) | max response (HaCat) -2.51% | max response (KB-3-1) -3.58% | max response (NIH3T3) -1.97% | Potency (HEK293T)

C[C@@H]1O[C@@H](O[C@H]2[C@H](OC(=O)[C@]34CCC(C)(C)C[C@H]3C3=CCC5[C@@]6(C)CC[C@H](O[C@@H]7O[C@H](CO[C@@H]8OC[C@H](O)[C@H](O)[C@H]8O)[C@@H](O)[C@H](O)[C@H]7O)C(C)(C)C6CC[C@@]5(C)[C@]3(C)C[C@H]4O)OC[C@@H](O)[C@@H]2O)[C@H](O)[C@H](O)[C@H]1O[C@@H]1OC[C@H](O)[C@H](O[C@@H]2OC[C@@H](O)[C@H](O)[C@H]2O)[C@H]1O (stereo partly drawn)
inactive: max response (CRL-7250) -0.806% | outcome (HEK293) | max response (HaCat) -0.578% | outcome (KB-3-1) | outcome (NIH3T3) | outcome (HEK293T) inactive [at 9.27 µM]
